{"source": "PubChem BioAssay (NCI)", "assay": "NCI Yeast Anticancer Drug Screen. Data for the mlh1 rad18 strain (AID 175)", "details": "S. cerevisiae mlh1 rad18 strain growth inhibition, stronger effect = higher value", "experimental": "Growth inhibition of yeast strains with defined genetic alterations is measured as a screen for potential anti-cancer activity. Selected strains with alterations in DNA damage repair or cell cycle control were exposed to compounds and growth inhibition was measured relative to vehicle treated controls. The strain used in this assay is mlh1 rad18", "key": {"[1]": {"details": "at 5.0 µM (retest, dose inferred, filed as 0.5)"}, "[2]": {"details": "at 50.0 µM (retest, dose inferred, filed as 5.0)"}}, "note": "Several values for one entry are separate records, joined by “and”; a condition that tells them apart may be missing. Identical values can stand only once. About 79,000 compounds went through this panel and 15% of them were active in at least one assay; those are over-represented in the sample as a whole. A number with no mark means an inactive call. Activity calls are given as the source filed them. No stated cut-off is given here; in the data, active means growth inhibition above about 70%; inactive means the rest."}
{"smiles": "N=c1oc2ccccc2cc1-c1nc2ccccc2[nH]1", "values": [{"measurement": "growth inhibition", "setting": "[1]", "result": 6, "unit": "%"}, {"measurement": "growth inhibition", "setting": "[2]", "result": "84% (active)"}, {"measurement": "growth inhibition", "setting": "at 50.0 µM", "result": 16.6, "unit": "%"}]}
{"smiles": "Oc1ccc(Br)cc1C=Nc1cccc(C(F)(F)F)c1", "values": [{"measurement": "growth inhibition", "setting": "[1]", "result": 48, "unit": "%"}, {"measurement": "growth inhibition", "setting": "[2]", "result": "97% (active)"}, {"measurement": "growth inhibition", "setting": "at 50.0 µM", "result": 66.9, "unit": "%"}]}
{"smiles": "O=C1C(C(O)(C(F)(F)F)C(F)(F)F)CCC1C(O)(C(F)(F)F)C(F)(F)F", "note": "(configuration not stated)", "values": [{"measurement": "growth inhibition", "setting": "[1]", "result": 2, "unit": "%"}, {"measurement": "growth inhibition", "setting": "[2]", "result": 49, "unit": "%"}, {"measurement": "growth inhibition", "setting": "at 50.0 µM", "result": 69.5, "unit": "%"}]}
{"smiles": "O=c1[nH]cc(F)c(=O)[nH]1", "values": [{"measurement": "growth inhibition", "setting": "[1]", "result": 16, "unit": "%"}, {"measurement": "growth inhibition", "setting": "[2]", "result": "86% (active)"}, {"measurement": "growth inhibition", "setting": "at 50.0 µM", "result": "89.2% (active)"}]}
{"smiles": "CN(C)CCn1c2ccccc2c2nc3cc4ccccc4cc3nc21", "values": [{"measurement": "growth inhibition", "setting": "[1]", "result": 34, "unit": "%"}, {"measurement": "growth inhibition", "setting": "[2]", "result": "98% (active)"}, {"measurement": "growth inhibition", "setting": "at 50.0 µM", "result": "71.2% (active)"}]}
{"smiles": "O=c1[nH]c(=O)n(CCCO)cc1F", "values": [{"measurement": "growth inhibition", "setting": "[1]", "result": 47, "unit": "%"}, {"measurement": "growth inhibition", "setting": "[2]", "result": 45, "unit": "%"}, {"measurement": "growth inhibition", "setting": "at 50.0 µM", "result": -41.3, "unit": "%"}]}
{"smiles": "Cc1nc2ccc(Br)cc2c(=O)n1-c1ccc(NC2OCC(O)C(O)C2O)cc1", "note": "(configuration not stated)", "values": [{"measurement": "growth inhibition", "setting": "[1]", "result": -38, "unit": "%"}, {"measurement": "growth inhibition", "setting": "[2]", "result": "79% (active)"}, {"measurement": "growth inhibition", "setting": "at 50.0 µM", "result": "62.4% and 13.8%"}]}
{"smiles": "S=c1[nH]nc(Cc2ccccc2)c(=S)[nH]1", "values": [{"measurement": "growth inhibition", "setting": "[1]", "result": 53, "unit": "%"}, {"measurement": "growth inhibition", "setting": "[2]", "result": 60, "unit": "%"}, {"measurement": "growth inhibition", "setting": "at 50.0 µM", "result": "75.2% (active)"}]}
{"smiles": "CN(C)CCNC(=O)c1cccc2nc3c(ccc4ccccc43)nc12", "values": [{"measurement": "growth inhibition", "setting": "[1]", "result": 7, "unit": "%"}, {"measurement": "growth inhibition", "setting": "[2]", "result": "92% (active)"}, {"measurement": "growth inhibition", "setting": "at 50.0 µM", "result": "90.2% (active)"}]}
{"smiles": "CCOC(=O)c1[nH]c2cccc3c2c1CC(Br)C3=O", "note": "(configuration not stated)", "values": [{"measurement": "growth inhibition", "setting": "[1]", "result": "82% (active)"}, {"measurement": "growth inhibition", "setting": "[2]", "result": "96% (active)"}, {"measurement": "growth inhibition", "setting": "at 50.0 µM", "result": "89.4% (active)"}]}
{"smiles": "CC(C)c1ccc(C2NC(=S)NC3=C2c2ccccc2C3=O)cc1", "note": "(configuration not stated)", "values": [{"measurement": "growth inhibition", "setting": "[1]", "result": -36, "unit": "%"}, {"measurement": "growth inhibition", "setting": "[2]", "result": 32, "unit": "%"}, {"measurement": "growth inhibition", "setting": "at 50.0 µM", "result": "74.1% (active)"}]}
{"smiles": "Cc1ccc(S(=O)(=O)N/N=C/c2c(O)ccc3ccccc23)cc1", "values": [{"measurement": "growth inhibition", "setting": "[1]", "result": 44, "unit": "%"}, {"measurement": "growth inhibition", "setting": "[2]", "result": 64, "unit": "%"}, {"measurement": "growth inhibition", "setting": "at 50.0 µM", "result": "78.5% (active)"}]}
{"smiles": "Cc1cnc(/C=N\\NC(N)=S)c2cccc(N)c12", "values": [{"measurement": "growth inhibition", "setting": "[1]", "result": "17% and 23%"}, {"measurement": "growth inhibition", "setting": "[2]", "result": "85% (active) and 82% (active)"}, {"measurement": "growth inhibition", "setting": "at 50.0 µM", "result": "75.2% (active) and 89% (active)"}]}
{"smiles": "Nc1ccc2ncc(Nc3ccc(Cl)c(Cl)c3)nc2c1", "values": [{"measurement": "growth inhibition", "setting": "[1]", "result": 44, "unit": "%"}, {"measurement": "growth inhibition", "setting": "[2]", "result": "98% (active)"}, {"measurement": "growth inhibition", "setting": "at 50.0 µM", "result": "80.5% (active)"}]}
